# PubChem BioAssay (Tox21)
# Records with an inconclusive call do not appear. Values without a mark were called inactive. The source made the active and inactive calls. Calls follow the shape of the dose curve; as a rule, active = well fitted activation curve with a large enough effect in the signal ratio in the repeat runs (not every such curve was filed as active); inconclusive = weak or mixed curves; inactive = flat fitted curve, though single readings scatter; the % refers to the signal ratio.
# Test: qHTS assay to identify small molecule agonists of H2AX (AID 1224845)
# Details: CHO-K1 phospho-H2AX Ser139 HTRF, 3 h; series mostly up to 154 µM; activation (H2AX phosphorylation): at the top concentration
# Excerpt: National Center for Advancing Translational Sciences [NCATS]
# NIH Chemical Genomics Center [NCGC]
# U.S. Environmental Protection Agency [EPA]
# National Institutes of Environmental Health Sciences [NIEHS]
# National Toxicology Program [NTP]
# U.S. Food and Drug Administration [FDA]
# HTRF phospho-H2AX (Ser139) assay (Cisbio Bioassays, US) enables the quantitative detection of the histone variant H2AX when phosphorylated on serine 139. When double-stranded DNA breaks, either by ionizing radiation or endogenous physiological processes, H2AX becomes phosphorylated at Ser139. This phospho-Ser139 serves as a sensitive biomarker for the detection of such breaks, localizing the site of DNA repair. So, HTRF phospho-H2AX Ser139 is a pertinent assay to study genome stability, the cell cycle, DNA repair, and it serves as a biomarker for cancer, and to understand aging. Wild type CHO-K1 cells were used to identify the inducers of Phospho-H2AX Ser 139 from the Tox21 10K compound collections.
# Tox21 Assay Protocol Summary:
# The CHO-K1 cells suspended in culture medium containing 10% FBS were dispensed at 1000 cells/ 3 ul/well in 1536-well white wall/solid bottom plates (Greiner Bio-One North America, NC) using a Multidrop Combi (Thermo Fisher Scientific Inc., Waltham, MA). After the assay plates were incubated at 37C overnight, 23 nl of compounds at 15 concentrations (from 5-48 columns) or positive control (from 1 to 4 columns) were transferred to the assay plates using a Pintool station (Wako, San Diego, CA) into each well resulting in a final DMSO concentration of 0.76%. After 3hr incubation at 37C, 1 uL/well Supplemented Lysis buffer (diluted 100 fold blocking reagent in lysis buffer) (HTRF Phospho-H2A.X (S139) Assay kit from Cisbio US Inc., Bedford, MA) was added using a Flying Reagent Dispenser (FRD) (Aurora Discovery, CA). After 10sec spin at 1000 rpm in a plate centrifuge, the assay plates were incubated at room temperature for 30 min. Then followed by the addition of 1 uL/well detection buffer (containing a mixture of two antibodies, one labeled with cryptate, Anti pH2AX (S139)-K and another labeled with d2, Anti H2AX-d2) using FRD. After incubation at room temperature for 24 hr, the time resolved fluorescence at excitation 320 nm and emissions at 665 nm and 620 nm was measured using an Envision plate reader (PerkinElmer, Waltham, MA).
# % is scaled to controls: 0 for no effect and ±100 for the full control effect.
Compound,activation (H2AX phosphorylation),Potency
CC#N,5.36%,
CCCCCCCCCCCCCCC[C@H](O)[C@@H](N)CO,0.351% [at 70.9 µM],
OC(CCCN1CCCCC1)(c1ccccc1)c1ccccc1,-4.96% [at 70.9 µM],
CCCCCCCC/C=C\CCCCCCCC(=O)OC(CO)CO,-1.25%,
O=C(Nc1ccccc1)Nc1ccccc1,4.4%,
Nc1c(I)cc(I)c(C(=O)N(CCC(=O)O)c2ccccc2)c1I,0.0244% [at 70.9 µM],
O=C(O)Cc1ccc(-c2ccccc2)cc1,-1.49% [at 70.9 µM],
O=Cc1c(Cl)cccc1Cl,0.797%,
COC(=O)c1cc(Cl)ccc1NS(=O)(=O)C(F)(F)F,-2.77% [at 70.9 µM],
CCCCC/C(=C\c1ccccc1)CO,-5.83%,
N#C/C(=C1/SC[C@@H](c2ccc(Cl)cc2Cl)S1)n1ccnc1,1.09% [at 70.9 µM],
CC(=O)Oc1ccc2c(c1)CC[C@@H]1[C@@H]2CC[C@]2(C)[C@@H](O)CC[C@@H]12,2.31% [at 70.9 µM],
COC(OC)(C(=O)c1ccccc1)c1ccccc1,-2.48%,
CCCCCCOC(=O)CCCCCCCC(=O)OCCCCCC,-0.0387%,
CC(=O)N(c1onc(C)c1C)S(=O)(=O)c1ccc(N)cc1,-2.54% [at 70.9 µM],
CCC(C)(C)C1CCC(O)CC1 (stereo not given),-3.3%,
CCCCCCCC/C=C\CCCCCCCC(=O)OC,0.257%,
O=S1OCCO1,-1.46%,
CC[C@@H]([C@H](C)O)n1ncn(-c2ccc(N3CCN(c4ccc(OC[C@@H]5CO[C@@](Cn6cncn6)(c6ccc(F)cc6F)C5)cc4)CC3)cc2)c1=O,7.34% [at 70.9 µM],
CN(C)CCOC1=Cc2ccccc2Sc2ccc(Cl)cc21,2.04% [at 70.9 µM],

Compound,activation (H2AX phosphorylation),Potency
CN(C(=O)C(Cl)Cl)c1ccc(OC(=O)c2ccco2)cc1,-3.06% [at 70.9 µM],
O=S(=O)(c1ccccc1)c1ccc(Cl)cc1,-2.09%,
CCOc1cc(N)c(Cl)cc1C(=O)NCC1CN(Cc2ccc(F)cc2)CCO1 (stereo not given),3.13% [at 70.9 µM],
CCOC(=O)OCC,-2.05%,
O=C(CCCCCCCCC#CI)Oc1ccccc1,-0.88% [at 70.9 µM],
CCCCCCCCCCOS(=O)(=O)O,-0.946%,
NC(=O)Nc1ccc(Cl)cc1,-1.79%,
CC(C)=CC=O,0.42%,
COCc1c(C(C)C)nc(C(C)C)c(/C=C/[C@@H](O)C[C@@H](O)CC(=O)O)c1-c1ccc(F)cc1,,inactive
CCCOC(=O)c1ccc(N)cc1,0.0979% [at 70.9 µM],
CC(C)(C)CC(C)(C)c1ccc(OCCO)cc1,3.45%,
O=C(CCCCCCC(=O)Nc1ccccc1)NO,4.67% [at 70.9 µM],
CCOC(=O)c1ccccc1C,0.241%,
CCOC(=N)CC(=O)OCC,1.67%,
Cc1ccccc1N1C(=O)c2cc(S(N)(=O)=O)c(Cl)cc2NC1C (stereo not given),-1.21% [at 70.9 µM],
C=CC(C)(O)CCCC(C)CCCC(C)CCCC(C)C (stereo not given),-0.178%,
CC1CN(c2cc3c(cc2F)c(=O)c(C(=O)O)cn3-c2ccc(F)cc2F)CCN1 (stereo not given),-0.572% [at 14 µM],
CC(C)C(OC(=O)c1ccccc1)C(C)(C)COC(=O)c1ccccc1 (stereo not given),-1.59%,
C=CCCCCCCCCCCCCCCCC,-2.87% [at 14 µM],
CCCOC(=O)c1ccc(C(=O)OCCC)nc1,-0.545%,
